# From PubChem
# Only some compounds are listed: those with a hit (about 21% of all), similar ones and a draw of the others.
# Pf growth 96h: P. falciparum growth inhibition at 96 hour, primary screen for plastid delayed-death inhibitors | P. falciparum luciferase reporter growth, 96 h | actives 6.9% (n = 320,000) | Potency, µM (doses to about 28.7 µM), inactives show at the highest dose activity change, negative = inhibition, hits mostly inhibitors; note: potency is the fitted concentration of half-maximal effect; % is set by controls: 0 for no effect and ±100 for the full control effect
#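 Compounds incubated with erythrocytes infected by luciferase-expressing P. falciparum (2% hematocrit, 0.05% parasitemia final) for 96 hours, 37 C in 5% CO2. Growth inhibition scored as decreased luciferase luminescence.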
# Cycloheximide cs: affects cycloheximide protein synthesis inhibition readout, counter-screen | cell reporter, cycloheximide protein synthesis inhibition counterscreen | max response, % | actives 12% (n = 300,000); in the data active = max response mostly above about 13%, no sharp cut-off; inactive = mostly below about 14%; note: read at 38.3 µM for the half of the compounds with a filed dose; 0% is about no effect
# Shiga toxin inh: blocks Shiga toxin action in Vero cells; inhibition, % at 38.7 µM; AID 2315; actives 9.2% (n = 290,000); Vero cells, Shiga toxin protein synthesis inhibition reporter; in the data active = inhibition mostly above about 28%, no sharp cut-off; inactive = mostly below about 43%; note: 0% is about no effect
# Pf growth 48h: P. falciparum growth inhibition at 48 hours (one generation); P. falciparum luciferase growth in erythrocytes, 48 h; Potency, µM (top dose mostly 28.7 µM), for inactives: at the top dose activity change, negative = inhibition, most hits filed as inhibitors; actives 5.9% (n = 310,000); AID 504832; note: potency is the fitted concentration of half-maximal effect; % is set by controls: 0 for no effect and ±100 for the full control effect
#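 Luciferase-expressing P. falciparum in infected erythrocytes (2% hematocrit, 0.1% parasitemia final) in RPMI 1640/0.5% Albumax were exposed to compound for 48 hours at 37 C, 5% CO2; growth read as luminescence.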
# Starred values were filed as active, the others as inactive; ? = inconclusive; / = no result given; [ ] = dose if it differs, or a comment. Unless noted, calls come from the whole dose curve; as a rule, active = well fitted inhibition curve with a large enough effect; inconclusive = small, poorly fitted or top-dose-only effect, or another doubt; inactive = no such curve, though single readings can be large or run the other way.
SMILES,Pf growth 96h,Cycloheximide cs,Shiga toxin inh,Pf growth 48h
Cc1ccc2c(c1)CCCN2CC(=O)Nc1cc(S(=O)(=O)N2CCCC2)ccc1Cl,4.7µM*,/,/,10µM*
CCCn1c(CNc2ccc(Br)cc2)nc2ccccc21,49%,17*,39,/
CCCCC1=CC2=CC(=O)C(C)(OC(=O)CC)C(=O)C2=CN1C1CCCCC1 (configuration not stated),9.3µM*,-3,-7,?
O=C(Nc1cc(Cl)cc2c1[nH]c1cnccc12)c1cccnc1,/,-8,-6,/
CC1CCCCN1CCNC(=O)c1ccc2c(=O)n(CCc3ccccc3)c(=O)[nH]c2c1 (configuration not stated),-16%,-1,-14,-18%
Cc1cc(NC2CCCC2)n2ncc(-c3ccccc3)c2n1,-77%,23*,17,32%
CCC(C(=O)Nc1ccc(C(=O)O)cc1NC(=O)C(CC)c1ccccc1)c1ccccc1 (configuration not stated),2%,1,10,-7%
CN1C2CCC1/C(=C/c1ccccn1)C(=O)/C2=C\c1ccccn1,0.47µM*,-6,-8,0.66µM*
O=C(Nc1ccc(-c2nnc(-c3ccccc3)o2)cc1)C(F)(F)F,-6%,49*,73,160%
CCN1CCN(c2cc(C)c3cc(NC(=O)c4ccc(C)c(C)c4)ccc3n2)CC1,?,0,-8,2.1µM*
Cc1cccc(Oc2coc3cc(OC(=O)c4cc5ccccc5oc4=O)ccc3c2=O)c1,69%,40*,38,28%
CCC(C)NCCOCCOc1ccc(C)cc1Br (configuration not stated),?,4,28,?
COc1ccc(Cl)cc1NC(=O)CSc1nnc(CN2CCOCC2)n1-c1ccc(Cl)cc1,/,-1,-20,?
COc1ccc2oc(=O)c(-c3csc(Nc4ccc(O)cc4)n3)cc2c1,-16%,46*,85*,?
O=S(=O)(Nc1cc(O)cc2cccnc12)c1ccc(Br)s1,/,-8,-5,/
N#CCCN1CCN(C(CNS(=O)(=O)c2ccc(Cl)cc2)c2ccccc2)CC1 (configuration not stated),5.2µM*,-3,17,-18%
O=C(/C=C/c1cc[n+](CC(=O)c2ccc3cccc4c3c2CC4)cc1)c1ccc2cccc3c2c1CC3,-1%,-2,-2,1%
COc1ccc(/C(N)=N/OC(=O)Cc2ccc(C)cc2)cc1OC,25%,15*,-5,24%
O=C1CN(C(=O)COC(=O)c2ccc(N3CCCCCC3)c([N+](=O)[O-])c2)c2ccccc2N1,6.6µM*,-3,-8,?
CCOC(=O)c1sc(NC(=O)COC(=O)CNC(=O)C2CCCCC2)c(C(=O)OCC)c1C,26%,-1,1,12%
COc1ccc(NS(=O)(=O)c2cccc(C(=O)NCC3(N(C)C)CCCCC3)c2)cc1,?,/,/,44%
COc1ccc(C2C(C#N)=C(N)N(c3ccccc3)C3=C2C(=O)CCC3)cc1Cn1cc([N+](=O)[O-])cn1 (configuration not stated),15µM*,-4,-23,8.3µM*
CCC(C)c1ccc2oc(-c3ccc(NC(=O)c4ncn[nH]4)cc3)nc2c1 (configuration not stated),/,8,41*,?
Cn1c(=O)[nH]c(=O)c2c1nc(SCCCO)n2CCCc1ccccc1,96%,-5,-15,0%
Clc1ccc(Sc2cc(Cl)c(Cl)cc2Cl)cc1,/,-2,-6,/
SMILES,Pf growth 96h,Cycloheximide cs,Shiga toxin inh,Pf growth 48h
Cc1ccc(N(C(=O)c2csnn2)C(C(=O)NC2CCCC2)c2ccccn2)cc1 (configuration not stated),-5%,-3,-7,9%
CC1=NNC(=O)/C1=C\c1cn(-c2ccccc2)nc1-c1cccs1,8.3µM*,-9,-15,?
CCOc1ccc(N(Cc2ccc(OC)cc2)C(=O)c2ccco2)cc1,1%,15,16,?
O=C(Nc1cccc(C(F)(F)F)c1)n1cc(-c2ccccn2)c(N2CCOCC2)n1,?,0,2,?
O=C(O)Cn1cc(/C=c2/sc3nc4ccccc4n3c2=O)c2ccccc21,-13%,37*,115*,269%
CCc1ccccc1NC(=S)NC1CC2CCC(C1)N2Cc1ccc(F)cc1 (configuration not stated),-8%,-2,-27,7.4µM*
O=S(=O)(Nc1ccc2c(c1)nc1n2CCN(Cc2ccccc2)C1)c1ccccc1,39%,117*,111*,66%
COc1cccc(CN2CCNC(=O)C2CC(=O)NCC2CCOCC2)c1 (configuration not stated),?,6,18,-1%
COc1ccc(/C=C/C(=O)c2ccncc2)c2ccccc12,22%,7,2,3%
COc1ccccc1N1C(N)=NC(N)=NC12CCCCC2,13µM*,-2,-3,?
COc1ccc(NC(=O)CCC(=O)NCCO)cc1,24%,16*,45*,-1%
COC1C=CO[C@@]2(C)Oc3c(C)c(O)c4c(O)c(c5c(nc6cc(C)ccn65)c4c3C2=O)NC(=O)/C(C)=C\C=CC(C)C(O)[C@@H](C)C(O)C(C)[C@@H](OC(C)=O)C1C (some centres not stated),4.8µM*,/,/,6.7µM*
COc1ccc(NC(=O)C(=O)NNC(=O)c2cccs2)cc1,3.7µM*,15*,10,23%
O=[N+]([O-])c1ccc(/C=N\N2CCN(c3ccc(Cl)cc3)CC2)cc1,60%,-1,12,58%
O=C(NC1CCCCC1)C(c1cccs1)N(Cc1cccs1)C(=O)c1ccco1 (configuration not stated),/,8,-18,15µM*
Cc1ccc(C)c(OCCC(=O)N(C)CC(=O)Nc2c(C)cccc2C)c1,19%,/,/,?
